# Reference: PubChem BioAssay (NCATS)
# Records with an inconclusive call do not appear. Where a call stands in place of a potency, no number is given. Values without a mark were called inactive. Active and inactive are the calls of the source. Calls follow the shape of the dose curve; as a rule, active = well fitted cell-killing curve with a large enough effect; inconclusive = small, poorly fitted or top-dose-only effect, or effect the other way; inactive = no such curve, though single readings can be large or run the other way.
# How the values were obtained:
# [1] = Quantitative High-Throughput drug screen in 47 multiple myeloma cell lines against the NCATS MIPE library collection: LP1_DSMZ cell viability assay (AID 1918982); conditions: LP1 myeloma viability, CellTiter-Glo ATP luminescence, 48 h; series mostly up to 45.8 µM; also: nearly all actives have a fitted effect of over 35% in size
# How it was run: (§1)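 Myeloma cells (500/well) treated with MIPE 4.0 compounds for 48 h at 37 °C, 5% CO2. Viability read as ATP via CellTiter-Glo luminescence after 5 min at RT; DMSO-only wells = 100%, media-only = 0% viability.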
# [2] = Quantitative High-Throughput drug screen in 47 multiple myeloma cell lines against the NCATS MIPE library collection: KMS28PE_JCRB cell viability assay (AID 1918983); conditions: KMS28PE multiple myeloma viability, CellTiter-Glo ATP, 48 h; series mostly up to 45.8 µM; also: nearly all actives have a fitted effect of over 35% in size; also: potency is read from the fitted curve at half-maximal effect
# How it was run: as §1
# [3] = Quantitative High-Throughput drug screen in 47 multiple myeloma cell lines against the NCATS MIPE library collection: L363_DSMZ cell viability assay (AID 1918984); conditions: L363 myeloma viability, CellTiter-Glo ATP luminescence, 48 h; series mostly up to 45.8 µM; also: nearly all actives have a fitted effect of over 40% in size; also: potency is read from the fitted curve at half-maximal effect
# How it was run: as §1
# [4] = Quantitative High-Throughput drug screen in 47 multiple myeloma cell lines against the NCATS MIPE library collection: KMS34_JCRB cell viability assay (AID 1918985); conditions: KMS34 myeloma viability, CellTiter-Glo ATP luminescence, 48 h; series mostly up to 45.8 µM; also: nearly all actives have a fitted effect of over 40% in size; also: potency is read from the fitted curve at half-maximal effect
# How it was run: as §1
# [5] = Quantitative High-Throughput drug screen in 47 multiple myeloma cell lines against the NCATS MIPE library collection: OCIMY7_PLB cell viability assay (AID 1918987); conditions: OCI-MY7 myeloma viability, CellTiter-Glo ATP, 48 h; series mostly up to 45.8 µM; also: nearly all actives have a fitted effect of over 65% in size; also: potency is read from the fitted curve at half-maximal effect
# How it was run: as §1
# [6] = Quantitative High-Throughput drug screen in 47 multiple myeloma cell lines against the NCATS MIPE library collection: OPM1_PLB cell viability assay (AID 1918989); conditions: CellTiter-Glo, 48 h; series mostly up to 45.8 µM; also: nearly all actives have a fitted effect of over 40% in size; also: potency is read from the fitted curve at half-maximal effect
# How it was run: as §1
# [7] = Quantitative High-Throughput drug screen in 47 multiple myeloma cell lines against the NCATS MIPE library collection: XG6_PLB cell viability assay (AID 1919865); conditions: XG6 myeloma viability, CellTiter-Glo ATP luminescence, 48 h; series mostly up to 45.8 µM; also: nearly all actives have a fitted effect of over 40% in size; also: potency is read from the fitted curve at half-maximal effect
# How it was run: as §1
# [8] = Quantitative High-Throughput drug screen in 47 multiple myeloma cell lines against the NCATS MIPE library collection: OCIMY5_PLB cell viability assay (AID 1918988); conditions: OCI-MY5 myeloma viability, ATP luminescence, 48 h; series mostly up to 45.8 µM; also: nearly all actives have a fitted effect of over 65% in size; also: potency is read from the fitted curve at half-maximal effect
# How it was run: as §1
# [9] = Quantitative High-Throughput drug screen in 47 multiple myeloma cell lines against the NCATS MIPE library collection: SKMM1_PLB cell viability assay (AID 1919863); conditions: SKMM1 myeloma viability, CellTiter-Glo ATP, 48 h; viability: stronger effect = lower value; also: nearly all actives have a fitted effect of over 35% in size; also: potency is read from the fitted curve at half-maximal effect
# How it was run: as §1
# [10] = Quantitative High-Throughput drug screen in 47 multiple myeloma cell lines against the NCATS MIPE library collection: U266_ATCC cell viability assay (AID 1919864); conditions: U266 myeloma viability, CellTiter-Glo ATP luminescence, 48 h; series mostly up to 45.8 µM; also: nearly all actives have a fitted effect of over 35% in size; also: potency is read from the fitted curve at half-maximal effect
# Text: PI: Beverly A. Mock Ph.D.
# Laboratory of Cancer Biology and Genetics,
# Center for Cancer Research, National Cancer Institute,
# National Institute of Health, Bethesda, Maryland
# Drug resistance and disease progression are common in multiple myeloma (MM) patients, underscoring the need for new therapeutic combinations. […] We hypothesized that effective combinations would reduce MYC expression and enhance p16 activity. […] These preclinical data identify potentially useful drug combinations for evaluation in drug-resistant MM and reveal potential mechanisms of combined drug sensitivity.
# Described herein is the primary MIPE qHTS used to cherrypick compounds. Validated compounds were then further tested for potential synergistic activiy.
# [1] Peat TJ, Gaikwad SM, Dubois W, Gyabaah-Kessie N, Zhang S, Gorjifard S, Phyo Z, Andres M, Hughitt VK, Simpson RM, Miller MA, Girvin AT, Taylor A, Williams D, D'Antonio N, Zhang Y, Rajagopalan A, Flietner E, Wilson K, Zhang X, Shinn P, Klumpp-Thomas C, McKnight C, Itkin Z, Chen L, Kazandijian D, Zhang J, Michalowski AM, Simmons JK, Keats J, Thomas CJ, Mock BA. Drug combinations identified by high-throughput screening promote cell cycle transition and upregulate Smad pathways in myeloma. Cancer Lett. 2023 Aug 1;568:216284. doi: 10.1016/j.canlet.2023.216284. Epub 2023 Jun 24. PMID: 37356470; PMCID: PMC10408729.
# SEQUENCE No. (e.g., 1, 2, 3, etc.); […] (e.g., Cells, Incubation, Reagent, etc.); VALUE and DESCRIPTION.
# 1; Cells; 5 uL; white, solid bottom 1536-well Greiner assay plate.
# 2; Compounds; 23 nL; Kalypsis pin tool (Wako USA) equipped with a 1536-well pin head to transfer to the assay plates.
# 3; Incubation; 48 hours; 37C incubation.
# 4; Reagent;5uL; CellTiter Glo (Promega).
# 5; Detector; 425V; Luminescence; Viewlux PerkinElmer.
# NOTES (numbers refer to Sequence numbers above)
# 1. The cell-based screening methods employed in this study were like those previously published. Briefly, the corresponding myeloma cell lines were screened in 1,536-well plates with 500 cells, 5-uL per well for inhibition of cell viability (assessed by measuring ATP levels with CellTiterGlo).
# 2. NCATS MIPE 4.0 library of approved and investigational drugs were added using the Kalypsis pin tool. Wells treated with DMSO only for 100% viability and media only for 0% viability were used as controls.
# 3. The assay plates were covered and incubated for 48 hours in a 37C, 5% CO2 incubator with controlled humidity.
# 4. After 48 hours, CellTilter-GloTM luminescent substrate mix (Promega) reagent was added to the assay plate and plates we incubated for 5 min at room temperature.
# 5. Signal was measured as median relative luminescence units on a ViewLux (PerkinElmer) multiplate reader.
# [1] Heske CM, Davis MI, Baumgart JT, Wilson K, Gormally MV, Chen L, Zhang X, Ceribelli M, Duveau DY, Guha R, Ferrer M, Arnaldez FI, Ji J, Tran HL, Zhang Y, Mendoza A, Helman LJ, Thomas CJ. Matrix Screen Identifies Synergistic Combination of PARP Inhibitors and Nicotinamide Phosphoribosyltransferase (NAMPT) Inhibitors in Ewing Sarcoma. Clin Cancer Res. 2017 Dec 1;23(23):7301-7311. doi: 10.1158/1078-0432.CCR-17-1121. Epub 2017 Sep 12. PMID: 28899971; PMCID: PMC6636827.
SMILES,outcome [1],Potency [2],Potency [3],Potency [4],Potency [5],Potency [6],Potency [7],Potency [8],viability [9],Potency [10],Potency [9]
C[C@]12CC[C@H]3[C@@H](CC[C@@]45O[C@H]4C(O)=C(C#N)C[C@]35C)[C@H]1CC[C@H]2O,inactive,inactive,inactive,16.6 µM (active),5.26 µM (active),inactive,inactive,–,–,–,–
CC(NC(C)(C)C)C(=O)c1cccc(Cl)c1 (stereo not drawn),–,inactive,–,inactive,–,–,inactive,13.2 µM (active),112%,–,–
COc1cc(OC)c(OC)cc1C=O,inactive,inactive,inactive,inactive,–,inactive,–,inactive,–,–,–
CC(C)c1cccc(C(C)C)c1O,inactive,inactive,–,inactive,–,inactive,inactive,–,119%,inactive,–
CN1C(=O)COc2c(C(=O)NC3CN4CCC3CC4)cc(Cl)cc21 (stereo not drawn),inactive,inactive,–,–,–,inactive,inactive,–,152%,inactive,–
O=P1(N(CCCl)CCCl)NCCCO1 (stereo not drawn),inactive,–,10.5 µM (active),–,–,13.2 µM (active),inactive,–,–,–,–
CN1C(=O)CCS(=O)(=O)C1c1ccc(Cl)cc1 (stereo not drawn),inactive,inactive,inactive,inactive,inactive,inactive,18.7 µM (active),inactive,109%,inactive,–
O=C(O)CCCc1ccc(N(CCCl)CCCl)cc1,–,–,–,–,4.69 µM (active),–,11.8 µM (active),inactive,–,inactive,–
CCC1(c2ccc(N)cc2)CCC(=O)NC1=O (stereo not drawn),inactive,inactive,–,inactive,–,inactive,inactive,inactive,–,1.32 µM (active),–
C[C@]12CCC(=O)C=C1CC[C@@H]1[C@H]3CC[C@](C)(O)[C@@]3(C)CC[C@@H]12,–,inactive,–,–,30.3 µM (active),inactive,–,48.1 µM (active),–,38.2 µM (active),30.3 µM (active)
CC(C)C[C@H](CN)CC(=O)O,inactive,inactive,–,inactive,–,inactive,inactive,–,–,–,–
C[C@](O)(CS(=O)(=O)c1ccc(F)cc1)C(=O)Nc1ccc(C#N)c(C(F)(F)F)c1,–,26.4 µM (active),–,–,0.469 µM (active),1.87 µM (active),0.148 µM (active),0.372 µM (active),–,0.935 µM (active),–
C[C@]12CC[C@@H]3c4ccc(OC(=O)N(CCCl)CCCl)cc4CC[C@H]3[C@@H]1CC[C@@H]2OP(=O)(O)O,inactive,–,inactive,inactive,–,inactive,inactive,–,–,–,–
